The whole screen tested about 48,000 compounds, of which about 13,000 (27%) showed an effect of 50% or more. This is one part of the list.
Each compound was assayed on Wolbachia pipientis (assay: Anti-Wolbachia Cell-Based Screen). Conditions: 5 µM.
Type: functional
Set-up: scale not given: in the data most compounds retested in dose-response had high values

SMILES | Percent Effect [%]
Cn1cc(CN2CCc3ncn(C)c3C2COCc2cccnc2)cn1 (stereo not drawn) | -2.593
Cn1c(Cn2ccnc2)nnc1C1CCCN(c2ncccn2)C1 (stereo not drawn) | 5.27
Cc1ccc(C)c(-n2ncc(C(=O)NCC3COC(C)(C)O3)c2N)c1 (stereo not drawn) | 185.5
COc1nc(C)cc(C)c1CNC(=O)N(C)Cc1cnn(C)c1 | -3.346
CCC(=O)N1CCc2onc(CNS(C)(=O)=O)c2C1 | 86.89
CN(C)Cc1cc(C2CCN(C(=O)C3CCCNC3)CC2)nn1C.Cl (stereo not drawn) | 84.37
COCC(=O)N[C@H](C)c1onc(-c2ccc(F)cc2)c1C(=O)O | -10.17
N#CCCN(Cc1ccco1)C(=O)CCCNC(=O)c1ccccc1 | 3.869
Cn1ccc(C(=O)Nc2nc(-c3ccc4c(c3)CCO4)cs2)cc1=O | -8.772
O=C(Cc1ccc2c(c1)CCC2)NC1CCN(Cc2ccccc2)CC1 | 7.244
CNC(=O)CN(C)C(=O)Cc1csc(C(C)C)n1 | -0.57
CC(C)c1cnc(CN2CCCS2(=O)=O)o1 | 3.272
Cn1c(CCNc2nccnc2C#N)nc2cc(Cl)ccc21 | -1.88
CCn1nc(CC(C)C)cc1C(=O)NCCS(=O)(=O)N(C)C | 162.2
CNC(=O)c1nc(CN2CCOC(CCCC(C)C)C2)no1 (stereo not drawn) | 2.803
CNC(=O)Cc1ccc(NC(=O)NCc2ncc(C)s2)cc1 | -0.2896
CC(C)(C)c1nc(CN2CCCC(Cn3cncn3)C2)cs1 (stereo not drawn) | 5.475
CC1COCCN1Cc1nc(-c2ccsc2)no1 (stereo not drawn) | 130
CC(C)N1[C@H](CN2CCCC2)C[C@@H]2CN(Cc3cnn(C)c3)CC[C@@H]21 | 1.544
COc1ccc(N(Cc2ccco2)C(=O)COC(C)C)cc1F | -7.109
CN(C)CC(=O)N1CC[C@H]2OCC[C@@]2(COCC2CC2)C1 | -4.204
CC1(C)COCCN1C(=O)Cc1csc(Cc2ccccn2)n1 | -7.387
CNC(=O)c1ccc(-c2ccc(CNS(=O)(=O)N(C)C)cc2)nc1C | 96.06
CN(C)C(=O)CNC(=O)CCn1ncc2c(Cl)cccc21 | 7.628
Cc1ccc2nc(C3CCCN3Cc3scnc3C)[nH]c2c1 (stereo not drawn) | -7.773

SMILES | Percent Effect [%]
COc1ccccc1CCNC(=O)CN1CCCC1c1noc(C)n1 (stereo not drawn) | -5.748
CS(=O)(=O)NC(=O)c1cnc2c(cnn2C2CCCC2)c1 | -4.215
CC(C)n1cnnc1CN(C)Cc1ccc(CN(C)S(C)(=O)=O)o1 | -6.062
CSc1ncccc1C(=O)NCc1ccc(CS(=O)(=O)NC(C)C)cc1 | 2.17
O=C(C1CCCO1)N1CCC2(CC1)COCCN2CC1CC1 (stereo not drawn) | 91.17
Cc1nn(C)c(C)c1CN(C)C1CCN(c2ncnc3[nH]cnc23)CC1 | 0.8279
Cc1cc(C2CCCN(C(=O)COc3cc(F)ccc3F)C2)n[nH]1 (stereo not drawn) | -12.04
Cc1ccc2c(c1)CCC21CCN(C(=O)CN(C)C)CC1.O=C(O)C(F)(F)F | -5.589
Cc1ccc(CN2CC[C@H]3OCC[C@@]3(C(=O)N3CCCO3)C2)o1.O=C(O)C(F)(F)F | 102.1
CC(C)n1cc(C(=O)NC2CCS(=O)(=O)C2)c2ccccc2c1=O (stereo not drawn) | 104.9
Cc1ncsc1CCC(=O)NC1CCN(Cc2cccs2)CC1 | 5.127
COCCOc1ccc(NC(=O)N(CCO)C2CC2)cn1 | -3.493
Cc1nc(CN(C)Cc2nc(-c3ccncc3)no2)co1 | -11.37
COc1ccccc1CN(Cc1nc2c(cnn2C)c(=O)[nH]1)C1CC1 | 17.98
CC(=O)NCc1noc2c1CN(Cc1cccs1)CC2 | -5.877
N#Cc1cccc(N2CCC(CO)(CCCc3ccccc3)CC2)n1 | -12.61
CNC(=O)C1(N(C)CCc2ccccc2)Cc2ccccc2C1 | 30.02
CCc1cc(CN(C)C(=O)c2nnc(CN(C)C)o2)on1 | -21.92
CCN1C(=O)COC[C@@H]1[C@H](O)c1ccc(NC(=O)COC)cc1 | -2.196
O=C(NCCCN1CCOCC1)c1ccnc(OCc2ccccc2)c1 | 13.78
O=C1NC2(CCN(C(=O)c3ccnnc3)CC2)CC1c1ccccc1 (stereo not drawn) | 95.48
Cc1cccc(-c2noc([C@@H]3C[C@@H](O)CN3C3CCOCC3)n2)c1 | -7.928
COc1ccc(CN(C)[C@@H]2CN(C(=O)c3cncs3)C[C@H]2O)cc1 | 107.9
CCOc1no[n+]([O-])c1-c1ccccc1 | 142.4
O=C(C1CC1)N1CCc2c(ncnc2NCCc2nc3c(s2)CCC3)C1 | 7.369

SMILES | Percent Effect [%]
O=C1CN(Cc2nnc(-c3ccc(Br)o3)o2)CCN1 | -7.381
CCOc1ccc(C(=O)N2Cc3cnc(CC)nc3C2)o1 | -12.82
CC(C)Cc1cc(C(=O)O)nc2[nH]c(=O)[nH]c(=O)c12 | 118.2
Cc1ncsc1CCN(C)C(=O)c1c(O)cccc1O | -0.9599
O=C(NCc1ccc(-n2cncn2)nc1)c1ccoc1 | 0.1706
CN(CCS(=O)(=O)c1cc(Cl)ccc1Cl)CC(=O)Nc1ccc(F)cc1 | -4.797
CN(C)C(=O)c1c[nH]nc1-c1ccc(CNC(=O)c2cnccn2)cc1 | 109.4
CN(C)C(CNC(=O)c1nc(N2CCOCC2)ncc1Cl)c1cccs1 (stereo not drawn) | 4.739
Cc1nn(CC(=O)N2CCN(c3ccccc3F)CC2)c(C)c1Cl | 4.996
O=C(O)c1ccc(CC2CCN(Cc3ccc(-c4cc[nH]n4)o3)C2)cc1 (stereo not drawn) | 103.3
CCC(CO)N(Cc1cccc(O)c1)Cc1ccccc1C (stereo not drawn) | -1.955
Cc1ccc([C@@H]2CN(S(=O)(=O)Cc3ccccc3)C[C@H]2N(C)C)cc1 | 2.624
Cn1ccc(CN2CCC3(CC2)CC(Nc2cnccn2)CO3)n1.O=C(O)C(F)(F)F (stereo not drawn) | 4.568
Cc1ncsc1CN1CCOC(C)(C(=O)N(C)C)C1 (stereo not drawn) | 112.2
CC(C)(C)OC(=O)N1CCN(C(=O)c2cnn3c2OCCC3)CC1 | 119.8
COc1ccc(CN2CC[C@H](NC(C)=O)[C@@H](O)CC2)c(F)c1 | 118.9
Cn1ccnc1-c1cccc(NC(=O)NCCCN2CCOCC2)c1 | 9.655
CCn1cc(CN2CCC(O)(Cn3nc(C)ccc3=O)CC2)cn1 | 106.9
COc1ccc([C@@H](C)n2ccnc2-c2cc3n(n2)CCCNC3)cc1 | -13.97
CN(C)c1cccc(C2CCN(C3COCC3O)CC2)n1 (stereo not drawn) | 145.5
Cc1cccc(C(=O)NCCNCC2CNc3ccnn3C2)c1 (stereo not drawn) | -9.397
Cn1ccnc1CN1CCN2C[C@H](Oc3cccc(F)c3)C[C@H]2C1.O=C(O)C(F)(F)F.O=C(O)C(F)(F)F | 5.075
O=C(c1ccc(Cn2cc(Br)cn2)cc1)N1CCCC1 | 26.22
Fc1ccc(-c2noc(CN3CCC(c4cc[nH]n4)CC3)n2)cc1 | -73.45
Cc1cc(C(F)(F)F)cc(N2CCN(Cc3ccccc3)CC(O)C2)n1 (stereo not drawn) | -8.979

SMILES | Percent Effect [%]
Cc1ccc2nc(C(=O)N3CC(n4nc(C)cc4C)C3)cn2c1 | -3.622
O=C(C1CCS(=O)(=O)C1)N1CCN(c2cnccn2)CC1 (stereo not drawn) | -8.289
O=C(O)C(F)(F)F.O=C(O)C(F)(F)F.O=C(O)C(F)(F)F.c1coc(CN2CCC3(CC2)COCCN(CCN2CCCC2)C3)c1 | 10.77
COCCn1cc2c(n1)C(CNCc1cccc(OC)c1)OCC2.O=C(O)C(F)(F)F (stereo not drawn) | 125
CN(C)C(=O)CCNC(=O)c1cnc(-c2ccccc2)nc1 | -4.598
Cc1cc(N(C)C)cc(C2CCN(S(=O)(=O)c3cccnc3)C2)n1 (stereo not drawn) | 129.7
CS(=O)(=O)NC1CCN(C(=O)NCC2CCCO2)CC1 (stereo not drawn) | -8.8
CCN1CCC12CCN(C(=O)c1ccsc1)C2.O=C(O)C(F)(F)F (stereo not drawn) | -5.276
CCc1noc(CC)c1CNC(=O)Nc1cccc(C(=O)N(C)C)c1 | 14.38
O=c1c2c(ncn1CCO)nc1n2CCC1 | 3.555
CCSc1ncccc1C(=O)NCc1ccc(N(C)C)cc1 | 103
O=C(O)C(F)(F)F.O=C(O)C(F)(F)F.c1cc2c(cc1CN1CC[C@H]3[C@H]1CCN3CC1CC1)OCO2 | -18.3
CNC(=O)C1CCN(C(=O)NCc2ccc(C)n2C)CC1 | -3.399
O=C(CCC1CC1)N1CCC(n2cc(C3(O)CCCC3)nn2)CC1 | -0.3223
Nc1nccc(C2CCN(CC3CC3)C2)n1 (stereo not drawn) | 123.6
Cc1ccc(CN2CCc3[nH]nc(C(=O)N4CCN(C)CC4)c3C2)o1.O=C(O)C(F)(F)F.O=C(O)C(F)(F)F.O=C(O)C(F)(F)F | -23.43
Cn1cnc2c1CCN(Cc1csc(C3CCCC3)n1)C2 | 102.6
CC(CNC(=O)c1cc(C2CC2)on1)N1CCc2ccccc21 (stereo not drawn) | 110.3
CCNC(=O)C(C)NC(=O)Nc1ccccc1SC(F)(F)F (stereo not drawn) | -8.555
CN(Cc1ccsc1)C(=O)CNC(=O)N1CCc2ccccc2C1 | 90.63
CNC(=O)N1CCC(=Cc2ccccc2)CC1 | -5.2
Cn1cc(C2CC(=O)NC23CCN(C(=O)C2CC=CC2)CC3)cn1 (stereo not drawn) | 98.1
COC(=O)CCCC(=O)N(C)CC1Cc2ccccc2CN1C (stereo not drawn) | -6.642
